# The list is not random: actives were taken first. Their share in the collection is about 1.3%.
# sEH act = increases human soluble epoxide hydrolase activity; purified human sEH enzymatic activity, activator screen; AID 717; 91,000 tested, 0.04% active; P34913; activation, % at 2 µM; in the data active means activation above about 37%
# sEH inh = soluble epoxide hydrolase (human) inhibition; P34913; recombinant human sEH enzymatic activity assay; inhibition, % at 2 µM; 91,000 tested, 0.34% active; in the data active means inhibition above about 80%
# PLAP act = activators of human placental alkaline phosphatase. P05187. purified PLAP enzyme, luminescent substrate read-out; stronger effect = higher value. activation fold at 20 µM. 96,000 tested, 1.2% active. AID 696; in the data active means activation fold above about 2
# Target sequence (P05187 whole entry, looked up): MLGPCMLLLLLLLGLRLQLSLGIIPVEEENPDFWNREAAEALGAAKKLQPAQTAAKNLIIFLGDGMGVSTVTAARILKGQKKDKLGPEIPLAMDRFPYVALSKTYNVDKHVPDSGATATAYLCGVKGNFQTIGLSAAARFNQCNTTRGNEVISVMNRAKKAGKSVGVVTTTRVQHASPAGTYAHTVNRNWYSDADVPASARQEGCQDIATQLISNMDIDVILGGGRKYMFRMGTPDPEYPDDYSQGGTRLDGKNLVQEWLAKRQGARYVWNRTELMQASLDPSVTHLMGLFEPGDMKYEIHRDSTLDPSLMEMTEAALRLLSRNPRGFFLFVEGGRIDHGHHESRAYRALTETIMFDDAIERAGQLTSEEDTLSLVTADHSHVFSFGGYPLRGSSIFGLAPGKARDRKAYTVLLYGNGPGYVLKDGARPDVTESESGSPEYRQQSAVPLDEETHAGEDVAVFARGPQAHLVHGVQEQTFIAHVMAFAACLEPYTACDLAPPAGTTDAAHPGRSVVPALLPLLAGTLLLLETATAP
# BAP1 block = inhibitors of human BAP1 deubiquitinase; 72,000 tested, 0.48% active; Q92560; calls only at 20 µM; recombinant BAP1, Ub-AMC hydrolysis fluorescence kinetic; stronger effect = lower value;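 active means activity remaining at or below 50% of control, provided the compound also passes the data quality filters; inactive means the rest, including low values that fail the filters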;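 further: 100% = DMSO wells rate and 0% = substrate alone blank rate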
# * hit, by the source's call; i = inactive; · = not tested or not shown.
SMILES,sEH act,sEH inh,PLAP act,BAP1 block
CCCn1c(Cc2ccccc2)n[nH]c1=S,-8,10,0.9,·
CCCCc1ccc(NC(=O)c2c(C)noc2C)cc1,2,-1,2*,i
Cc1ccccc1C(=O)NC1CCN(CC(=O)Nc2nccs2)CC1,12,-10,1.2,i
CCn1c(C(=O)N2CCCC(C(=O)NCCc3ccc(C)cc3)C2)cc2sccc21 (stereo not given),-70,71,1.4,i
O=C(CSc1nc(C2CCCCC2)n(-c2ccccc2)n1)NCCN1C(=O)CSC1=O,1,2,2*,i
COc1ccc(/C=N/Nc2nc3ccccc3o2)cc1O,-3,3,2.1*,·
COc1ccc(-c2nnn(CC(=O)N(Cc3ccccc3Cl)C(C(=O)NCC3CCCO3)c3ccco3)n2)cc1OC (stereo not given),-5,8,2*,·
Cc1ccc(C(=O)OCCOC(=O)c2ccc(C)cc2)cc1,·,·,·,i
CCOc1ccc(-c2[nH]ncc2-c2ccc(OC)c(OC)c2)c(O)c1,12,-11,2.7*,i
COc1ccc([N+](=O)[O-])cc1NC(=O)c1cccc(F)c1,·,·,·,i
CCOc1ccc(Cc2nc3ccccc3[nH]2)cc1,·,·,·,i
OCC1OC(Nc2cccc3ccccc23)C(O)C(O)C1O (stereo not given),·,·,·,i
Cc1nn(Cc2ccccc2Cl)c(C)c1NC(=O)c1nc2ncccn2n1,-8,10,·,·
CSc1nc2ccc3nc(NC(=O)c4ccc(S(=O)(=O)N5CCc6ccccc6C5)cc4)sc3c2s1,·,·,·,i
C/C(O)=C(\C#N)c1nc2ccccc2[nH]1,29,-31,1,·
Cc1ccc(OCCSc2ncnc3nc[nH]c23)cc1,-14,10,2.4*,i
Cc1ccc(C(=O)Nc2nc3ccccc3n2CCN2CCCC2)cc1,8,-7,2.8*,i
COC(=O)C1=C(C)NC2=C(C(=O)CC(c3ccc(Cl)cc3)C2)C1c1ccc2c(c1)OCO2 (stereo not given),·,·,·,i
CCOc1ccc2nc(SCc3ccc(C(=O)OC)o3)[nH]c2c1,·,·,2.2*,i
COCc1cc(=O)[nH]c(/N=C(\N)Nc2ccc(Oc3ccccc3)cc2)n1,·,·,1.7,i
CCCc1cc(=O)[nH]c(-n2[nH]c3c(c2=O)CCCC3)n1,0,1,2.3*,·
Cc1cccc(C(=O)N2CCN(c3ccc(C(F)(F)F)cn3)CC2)c1C,11,-12,2.1*,·
COc1cccc(C(=O)/C=C/Nc2cc(C)ccc2O)c1,17,-20,2.9*,i
C=CCn1c(NCc2ccccc2)nc2ccccc21,14,-14,1,i
CCN1C(=O)NC(c2ccc([N+](=O)[O-])cc2)C(C(=O)OC(C)C)=C1C (stereo not given),·,·,·,i
SMILES,sEH act,sEH inh,PLAP act,BAP1 block
CCN(CC)C(C(=O)Nc1ccc(C(C)C)cc1)c1ccc2c(c1)OCO2 (stereo not given),38*,-38,1.3,·
CCOCCCNc1nc2ccccc2[nH]1,-7,6,0.8,i
C=C(C)COc1ccc(-c2[nH]ncc2Oc2ccccc2OC)c(O)c1,2,-4,2*,i
CCc1c(C)c(C#N)c2nc3ccccc3n2c1NC1CCCCC1,·,·,·,i
Cc1ccccc1CSCCNC(=O)CCSc1ccccc1,-81,81*,0.9,·
CC(=O)Oc1cc2oc3cc(C)ccc3[nH]c2c2c(=O)c3ccccc3c(=O)c12,·,·,·,i
CC(=O)N1CCc2cc(S(=O)(=O)NCCCN3CCN(Cc4ccccc4)CC3)ccc21,2,0,1.6,i
CCOc1ccc(-c2[nH]ncc2Oc2ccccc2OCC)c(O)c1,9,-7,2.5*,i
O=C(N/N=C/c1ccc(O)cc1)c1csc2ccccc12,-84,84*,1.2,·
CCCc1ccc(-c2ccc(C(=O)Nc3ccc([N+](=O)[O-])cc3)cc2)nc1,·,·,·,i
Cc1cc(N2CCOCC2)c2c(N)c(Br)cc(C)c2n1,·,·,2*,i
Cn1c(=O)c2cc(S(=O)(=O)NC(C(=O)Nc3cccnc3)c3ccccc3)ccc2n(C)c1=O (stereo not given),-1,1,2.6*,i
O=C(c1cccs1)c1coc2ccc(O)c(CN(CCO)CCO)c12,5,-8,2.4*,·
CCCCc1ccc(NC(=O)CSCc2cc(=O)[nH][nH]2)cc1,-4,1,2.3*,·
O=C(Nc1ccccc1F)NC1CCN(Cc2nnnn2Cc2ccc(F)cc2)CC1,-48,47,1.1,i
COc1cccc(CNc2cc(CSc3ccc(Cl)cc3)nc(C)n2)c1,-7,6,2*,·
COc1ccc(-c2nc(SCC(=O)Nc3cc(C)on3)n[nH]2)cc1,9,-8,2.1*,·
COc1ccccc1C(=O)N1c2ccccc2C(C)(c2ccccc2)CC1(C)C (stereo not given),·,·,·,i
COc1ccc(CCNC(=O)C2CCN(Cc3nc(-c4ccccc4F)oc3C)CC2)cc1OC,-17,17,1.7,i
CC(C(=O)Nc1nc2ccccc2[nH]1)N1C(=O)C2CC=CCC2C1=O (stereo not given),3,-4,2*,i
COc1ccc(/C=C/C(=O)NC(=S)NNC(=O)c2cccnc2)cc1OC,-14,13,2*,·

# Screening data (PubChem BioAssay)
